Experimental findings from article PMC7862700, “An all-to-all approach to the identification of sequence-specific readers for epigenetic DNA modifications on cytosine” are described below.

Common to all, as to assay: DAPPL (digital affinity profiling via proximity ligation, sequencing); 10 mM Tris-HCl pH 7.5, 50 mM NaCl, 1 mM DTT, 4% glycerol, room temperature, 30 min; GST-TFs on glutathione beads, 16-mer random dsDNA library, 0.1% formaldehyde crosslink after washing; high values mean tight binding
In one experiment the target is T1, FLI1 (Homo sapiens, UniProt Q01543 1-452).
T1 sequence: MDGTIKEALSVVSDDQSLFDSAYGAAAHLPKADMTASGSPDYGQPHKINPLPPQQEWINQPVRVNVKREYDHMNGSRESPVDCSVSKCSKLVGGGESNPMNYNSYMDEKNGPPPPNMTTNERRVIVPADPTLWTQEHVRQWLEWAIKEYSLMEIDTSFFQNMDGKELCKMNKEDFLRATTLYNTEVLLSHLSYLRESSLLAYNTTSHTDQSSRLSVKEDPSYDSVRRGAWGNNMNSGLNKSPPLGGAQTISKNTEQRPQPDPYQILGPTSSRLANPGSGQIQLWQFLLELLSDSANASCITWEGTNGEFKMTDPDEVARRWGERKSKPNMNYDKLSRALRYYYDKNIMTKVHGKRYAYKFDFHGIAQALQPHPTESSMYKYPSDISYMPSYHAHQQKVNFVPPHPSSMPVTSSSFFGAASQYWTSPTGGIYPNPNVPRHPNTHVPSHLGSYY
Conditions: protein: recombinant; tags: N-terminal GST; dsDNA, one strand shown. Put shortly:
(§1)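 Beads coated with glutathione captured GST-fused human transcription factors that had been expressed in yeast, and the factors were then given DNA barcodes and pooled with a tag-only sample. The pools were incubated with 200 nmole of a random double-stranded 16-mer DNA library in Tris/NaCl/DTT/glycerol buffer for 30 min at room temperature, washed, crosslinked with 0.1% formaldehyde and proximity-ligated with BsaI/T4 ligase at 37 °C for 1 h. PCR amplification and Illumina NextSeq500 sequencing came last. Binding signal is each hexamer's read frequency for a factor divided by its frequency for the tag-only sample.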

Another experiment deals with T2, ELK1 (Homo sapiens, UniProt P19419 1-428).
T2 sequence: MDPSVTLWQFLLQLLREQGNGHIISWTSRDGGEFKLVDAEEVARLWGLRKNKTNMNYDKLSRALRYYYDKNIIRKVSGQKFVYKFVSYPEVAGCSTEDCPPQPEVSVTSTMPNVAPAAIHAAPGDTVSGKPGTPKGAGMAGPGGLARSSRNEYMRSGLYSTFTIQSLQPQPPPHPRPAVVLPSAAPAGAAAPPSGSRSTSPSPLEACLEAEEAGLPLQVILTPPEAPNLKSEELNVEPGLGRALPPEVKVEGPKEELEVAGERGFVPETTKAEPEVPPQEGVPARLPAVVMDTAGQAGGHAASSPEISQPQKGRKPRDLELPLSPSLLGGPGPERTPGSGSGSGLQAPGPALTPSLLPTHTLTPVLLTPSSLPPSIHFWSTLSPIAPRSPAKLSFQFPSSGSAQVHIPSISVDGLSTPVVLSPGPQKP
As to conditions: protein: recombinant; tags: N-terminal GST; dsDNA, one strand shown. Put shortly: as §1

Another experiment deals with T3, GABPA (Homo sapiens, UniProt Q06546 1-454).
T3 sequence: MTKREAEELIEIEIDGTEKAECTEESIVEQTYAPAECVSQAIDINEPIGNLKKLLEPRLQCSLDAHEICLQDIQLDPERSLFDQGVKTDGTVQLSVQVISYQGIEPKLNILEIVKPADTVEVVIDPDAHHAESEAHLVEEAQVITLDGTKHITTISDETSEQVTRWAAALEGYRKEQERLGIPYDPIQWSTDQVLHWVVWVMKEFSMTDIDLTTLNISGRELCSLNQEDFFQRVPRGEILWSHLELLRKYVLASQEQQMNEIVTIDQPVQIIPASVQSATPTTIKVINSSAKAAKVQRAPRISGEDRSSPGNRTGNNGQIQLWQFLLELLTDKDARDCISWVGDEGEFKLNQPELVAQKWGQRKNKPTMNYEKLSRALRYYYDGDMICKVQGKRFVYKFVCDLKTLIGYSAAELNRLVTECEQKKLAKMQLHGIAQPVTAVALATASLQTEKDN
Conditions: protein: recombinant; tags: N-terminal GST; dsDNA, one strand shown. Put shortly:
as §1

The target of another experiment is T4, ERG (Homo sapiens, UniProt P11308 1-479).
T4 sequence: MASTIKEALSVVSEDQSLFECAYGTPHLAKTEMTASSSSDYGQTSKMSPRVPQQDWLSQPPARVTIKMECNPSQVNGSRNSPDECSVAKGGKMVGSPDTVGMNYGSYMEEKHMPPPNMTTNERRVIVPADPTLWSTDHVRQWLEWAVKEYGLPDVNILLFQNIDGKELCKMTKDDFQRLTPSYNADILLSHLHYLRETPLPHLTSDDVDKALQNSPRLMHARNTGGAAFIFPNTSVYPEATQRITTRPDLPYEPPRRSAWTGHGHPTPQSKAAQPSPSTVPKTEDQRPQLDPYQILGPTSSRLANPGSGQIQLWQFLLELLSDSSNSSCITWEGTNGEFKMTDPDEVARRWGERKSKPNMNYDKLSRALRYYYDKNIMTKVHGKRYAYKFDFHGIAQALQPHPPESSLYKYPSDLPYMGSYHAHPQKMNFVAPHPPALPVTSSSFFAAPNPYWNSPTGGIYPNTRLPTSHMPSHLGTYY
Conditions: protein: recombinant; tags: N-terminal GST; dsDNA, one strand shown. Put shortly: as §1

Another experiment concerns the target ELF1 (Homo sapiens, UniProt P32519 1-619). As to conditions: protein: recombinant; tags: N-terminal GST; dsDNA, one strand shown. Put shortly: as §1
Another experiment deals with T5, EHF (Homo sapiens, UniProt Q9NZC4 1-300).
T5 sequence: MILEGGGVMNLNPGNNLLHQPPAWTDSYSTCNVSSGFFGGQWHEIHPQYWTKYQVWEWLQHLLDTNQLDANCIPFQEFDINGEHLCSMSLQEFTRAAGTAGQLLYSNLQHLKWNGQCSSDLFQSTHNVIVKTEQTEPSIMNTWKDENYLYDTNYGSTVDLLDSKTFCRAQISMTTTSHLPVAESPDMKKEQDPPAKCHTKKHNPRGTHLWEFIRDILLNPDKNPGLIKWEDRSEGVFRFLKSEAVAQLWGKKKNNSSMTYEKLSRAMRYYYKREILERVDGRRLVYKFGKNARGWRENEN
As to conditions: protein: recombinant; tags: N-terminal GST; dsDNA, one strand shown. Put shortly: as §1

The next experiment concerns the target SPI1 (Homo sapiens, UniProt P17947 1-270). Conditions: protein: recombinant; tags: N-terminal GST; dsDNA, one strand shown. Put shortly:
as §1

For the next experiment, the target named is SPIB (Homo sapiens, UniProt Q01892 1-262). Conditions: protein: recombinant; tags: N-terminal GST; dsDNA, one strand shown. Put shortly: as §1
Sequence of SPIB (Q01892 whole entry): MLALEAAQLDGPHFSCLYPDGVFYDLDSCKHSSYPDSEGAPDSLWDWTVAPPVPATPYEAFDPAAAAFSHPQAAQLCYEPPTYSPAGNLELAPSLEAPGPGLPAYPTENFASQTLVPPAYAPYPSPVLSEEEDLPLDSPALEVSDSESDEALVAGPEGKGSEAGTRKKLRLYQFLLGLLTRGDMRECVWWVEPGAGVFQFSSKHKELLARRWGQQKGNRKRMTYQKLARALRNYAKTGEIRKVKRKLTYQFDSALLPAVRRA
The target in the next experiment is T6, ELK3 (Homo sapiens, UniProt P41970 1-407).
T6 sequence: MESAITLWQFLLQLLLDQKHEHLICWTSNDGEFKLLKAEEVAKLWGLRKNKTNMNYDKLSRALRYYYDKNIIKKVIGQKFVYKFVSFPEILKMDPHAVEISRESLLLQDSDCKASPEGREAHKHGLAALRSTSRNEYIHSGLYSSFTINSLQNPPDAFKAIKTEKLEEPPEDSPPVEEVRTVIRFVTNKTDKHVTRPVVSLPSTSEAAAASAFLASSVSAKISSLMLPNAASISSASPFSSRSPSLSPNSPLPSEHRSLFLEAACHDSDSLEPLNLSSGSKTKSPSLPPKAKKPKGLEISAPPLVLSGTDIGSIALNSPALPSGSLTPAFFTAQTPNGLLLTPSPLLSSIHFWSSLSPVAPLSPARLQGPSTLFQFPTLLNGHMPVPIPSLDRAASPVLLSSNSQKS
As to conditions: protein: recombinant; tags: N-terminal GST; dsDNA, one strand shown. Put shortly: as §1

The next experiment has as its target T7, FEV (Homo sapiens, UniProt Q99581 1-238).
T7 sequence: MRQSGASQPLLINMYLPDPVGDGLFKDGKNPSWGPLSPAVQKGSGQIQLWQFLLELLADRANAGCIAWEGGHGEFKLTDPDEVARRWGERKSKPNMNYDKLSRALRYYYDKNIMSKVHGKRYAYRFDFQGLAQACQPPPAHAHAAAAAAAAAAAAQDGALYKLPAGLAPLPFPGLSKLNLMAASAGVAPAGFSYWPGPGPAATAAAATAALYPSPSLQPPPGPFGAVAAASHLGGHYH
Conditions: protein: recombinant; tags: N-terminal GST; dsDNA, one strand shown. Put shortly: as §1

The next experiment deals with ETV5 (Homo sapiens, UniProt P41161 1-510). As to conditions: protein: recombinant; tags: N-terminal GST; dsDNA, one strand shown. Put shortly:
as §1

A further experiment deals with HSF1 (Homo sapiens, UniProt Q00613 1-529). Conditions: protein: recombinant; tags: N-terminal GST; chain copies: 3; dsDNA, one strand shown. Put shortly:
as §1

The target of a further experiment is T8, SPIC (Homo sapiens, UniProt Q8N5J4 1-248).
T8 sequence: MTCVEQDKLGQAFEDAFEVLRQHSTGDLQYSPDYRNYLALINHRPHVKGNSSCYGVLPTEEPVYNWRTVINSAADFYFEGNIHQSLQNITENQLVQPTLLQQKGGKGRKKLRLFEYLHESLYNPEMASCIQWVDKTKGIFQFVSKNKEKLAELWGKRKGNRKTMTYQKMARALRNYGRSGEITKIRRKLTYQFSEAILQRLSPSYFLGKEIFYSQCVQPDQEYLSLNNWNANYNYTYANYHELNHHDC
Conditions: protein: recombinant; tags: N-terminal GST; dsDNA, one strand shown. Put shortly:
as §1

A further experiment deals with T9, ELK4 (Homo sapiens, UniProt P28324-2 1-405).
T9 sequence: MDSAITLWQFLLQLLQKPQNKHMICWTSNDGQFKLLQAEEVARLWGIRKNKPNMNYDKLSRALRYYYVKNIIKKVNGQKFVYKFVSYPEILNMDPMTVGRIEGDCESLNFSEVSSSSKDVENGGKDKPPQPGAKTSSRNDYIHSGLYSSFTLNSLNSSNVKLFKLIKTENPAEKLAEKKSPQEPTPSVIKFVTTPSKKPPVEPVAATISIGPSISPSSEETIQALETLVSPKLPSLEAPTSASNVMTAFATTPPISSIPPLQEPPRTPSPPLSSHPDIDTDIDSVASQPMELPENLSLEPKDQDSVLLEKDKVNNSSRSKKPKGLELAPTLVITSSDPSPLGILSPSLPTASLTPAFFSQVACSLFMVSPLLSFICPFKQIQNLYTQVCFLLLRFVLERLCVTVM
Conditions: protein: recombinant; tags: N-terminal GST; dsDNA, one strand shown. Put shortly: as §1

For the next experiment, the target named is T10, ETV2 (Homo sapiens, UniProt O00321 1-342).
T10 sequence: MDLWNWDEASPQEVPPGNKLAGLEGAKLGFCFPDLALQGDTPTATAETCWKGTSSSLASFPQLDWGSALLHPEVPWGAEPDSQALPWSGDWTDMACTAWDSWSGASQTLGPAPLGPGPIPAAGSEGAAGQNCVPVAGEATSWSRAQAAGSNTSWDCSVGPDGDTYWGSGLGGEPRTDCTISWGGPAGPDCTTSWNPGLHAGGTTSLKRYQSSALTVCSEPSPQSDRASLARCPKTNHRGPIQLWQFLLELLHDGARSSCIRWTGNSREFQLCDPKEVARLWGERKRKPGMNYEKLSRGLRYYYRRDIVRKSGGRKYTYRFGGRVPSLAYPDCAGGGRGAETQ
As to conditions: protein: recombinant; tags: N-terminal GST; dsDNA, one strand shown. Put shortly: as §1

The target of the next experiment is T11, ELF3 (Homo sapiens, UniProt P78545 1-371).
T11 sequence: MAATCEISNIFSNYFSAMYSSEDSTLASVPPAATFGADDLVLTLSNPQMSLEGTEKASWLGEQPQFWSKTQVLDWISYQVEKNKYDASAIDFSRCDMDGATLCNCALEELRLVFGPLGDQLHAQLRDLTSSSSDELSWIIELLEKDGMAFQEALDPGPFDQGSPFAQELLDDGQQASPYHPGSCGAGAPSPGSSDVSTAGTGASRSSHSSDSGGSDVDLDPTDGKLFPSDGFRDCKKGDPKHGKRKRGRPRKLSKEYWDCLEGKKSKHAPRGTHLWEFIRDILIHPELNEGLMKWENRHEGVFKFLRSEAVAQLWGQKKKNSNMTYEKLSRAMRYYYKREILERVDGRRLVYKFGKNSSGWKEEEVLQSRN
As to conditions: protein: recombinant; tags: N-terminal GST; dsDNA, one strand shown. Put shortly:
as §1

The target in a further experiment is CRX (Homo sapiens, UniProt O43186 1-299). As to conditions: protein: recombinant; tags: N-terminal GST; dsDNA, one strand shown. Put shortly:
as §1

The target in the next experiment is ETV1 (Homo sapiens, UniProt P50549 1-477). As to conditions: protein: recombinant; tags: N-terminal GST; dsDNA, one strand shown. Put shortly: as §1
Sequence of ETV1 (P50549 whole entry): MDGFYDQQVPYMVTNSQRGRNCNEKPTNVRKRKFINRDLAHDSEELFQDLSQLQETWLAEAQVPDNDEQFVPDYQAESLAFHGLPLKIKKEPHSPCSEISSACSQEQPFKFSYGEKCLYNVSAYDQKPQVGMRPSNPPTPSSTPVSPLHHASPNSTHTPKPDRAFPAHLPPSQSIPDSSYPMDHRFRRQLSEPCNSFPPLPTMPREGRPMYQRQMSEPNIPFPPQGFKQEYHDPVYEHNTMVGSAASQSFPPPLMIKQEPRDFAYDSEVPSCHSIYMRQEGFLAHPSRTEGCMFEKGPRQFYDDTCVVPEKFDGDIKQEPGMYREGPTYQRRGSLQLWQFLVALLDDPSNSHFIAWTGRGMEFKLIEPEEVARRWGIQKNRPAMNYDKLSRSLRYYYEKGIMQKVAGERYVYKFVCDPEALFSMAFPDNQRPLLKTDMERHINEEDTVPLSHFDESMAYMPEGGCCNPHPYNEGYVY

Sequence of ETV5 (P41161 whole entry): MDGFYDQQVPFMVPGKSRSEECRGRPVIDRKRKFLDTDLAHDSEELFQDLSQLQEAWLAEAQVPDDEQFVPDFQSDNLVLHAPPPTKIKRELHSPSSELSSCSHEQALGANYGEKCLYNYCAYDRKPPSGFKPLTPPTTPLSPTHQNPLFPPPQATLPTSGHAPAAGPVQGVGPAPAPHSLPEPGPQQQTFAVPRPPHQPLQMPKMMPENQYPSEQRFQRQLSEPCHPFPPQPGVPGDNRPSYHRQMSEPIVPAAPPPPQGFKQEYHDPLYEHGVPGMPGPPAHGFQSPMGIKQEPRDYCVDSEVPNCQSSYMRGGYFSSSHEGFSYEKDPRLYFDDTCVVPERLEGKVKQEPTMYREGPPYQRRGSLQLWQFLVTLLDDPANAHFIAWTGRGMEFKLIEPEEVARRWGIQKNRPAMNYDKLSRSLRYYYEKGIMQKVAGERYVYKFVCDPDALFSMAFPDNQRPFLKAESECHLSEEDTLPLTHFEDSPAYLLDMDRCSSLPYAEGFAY
Sequence of HSF1 (Q00613 whole entry): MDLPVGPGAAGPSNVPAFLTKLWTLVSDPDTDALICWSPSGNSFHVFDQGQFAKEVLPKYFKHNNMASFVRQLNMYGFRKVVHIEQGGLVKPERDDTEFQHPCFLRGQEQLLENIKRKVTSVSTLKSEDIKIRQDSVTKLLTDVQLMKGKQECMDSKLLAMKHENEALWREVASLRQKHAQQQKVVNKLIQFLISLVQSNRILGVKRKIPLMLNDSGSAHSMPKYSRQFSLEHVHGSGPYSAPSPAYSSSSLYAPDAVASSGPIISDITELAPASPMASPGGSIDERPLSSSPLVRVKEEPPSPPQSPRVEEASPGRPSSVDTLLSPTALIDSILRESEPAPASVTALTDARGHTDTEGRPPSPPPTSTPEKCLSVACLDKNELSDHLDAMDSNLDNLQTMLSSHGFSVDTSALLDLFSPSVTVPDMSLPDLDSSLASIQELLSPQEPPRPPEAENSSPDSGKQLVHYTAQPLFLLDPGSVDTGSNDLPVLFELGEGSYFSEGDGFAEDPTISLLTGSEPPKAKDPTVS
Sequence of ELF1 (P32519 whole entry): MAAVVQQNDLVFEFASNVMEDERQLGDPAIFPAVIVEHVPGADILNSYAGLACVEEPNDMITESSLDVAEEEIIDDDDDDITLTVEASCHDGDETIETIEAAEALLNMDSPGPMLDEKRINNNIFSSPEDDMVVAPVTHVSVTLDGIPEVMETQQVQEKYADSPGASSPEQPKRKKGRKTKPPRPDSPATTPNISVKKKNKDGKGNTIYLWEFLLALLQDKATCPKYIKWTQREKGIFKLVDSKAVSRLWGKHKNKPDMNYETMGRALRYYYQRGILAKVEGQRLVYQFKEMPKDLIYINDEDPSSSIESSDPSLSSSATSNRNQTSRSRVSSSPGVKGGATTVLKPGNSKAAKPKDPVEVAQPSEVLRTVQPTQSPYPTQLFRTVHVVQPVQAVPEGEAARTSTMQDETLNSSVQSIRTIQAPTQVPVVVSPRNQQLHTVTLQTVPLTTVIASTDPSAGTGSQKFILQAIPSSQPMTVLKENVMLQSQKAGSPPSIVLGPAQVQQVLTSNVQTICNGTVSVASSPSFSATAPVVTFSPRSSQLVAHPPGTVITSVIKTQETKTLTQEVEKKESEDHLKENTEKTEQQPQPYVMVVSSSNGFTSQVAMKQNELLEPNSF
Sequence of CRX (O43186 whole entry): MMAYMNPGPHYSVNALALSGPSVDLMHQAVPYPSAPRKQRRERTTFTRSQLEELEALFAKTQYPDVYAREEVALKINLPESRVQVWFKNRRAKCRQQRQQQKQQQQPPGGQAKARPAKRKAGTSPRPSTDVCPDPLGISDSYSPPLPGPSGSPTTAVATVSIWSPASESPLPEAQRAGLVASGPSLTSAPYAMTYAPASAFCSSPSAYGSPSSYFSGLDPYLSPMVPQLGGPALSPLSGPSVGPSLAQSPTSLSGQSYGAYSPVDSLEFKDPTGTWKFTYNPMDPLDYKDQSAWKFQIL

Regarding TCAAAT, the binding signal in the experiment with FLI1 was 1.04 fold enrichment (6-mer frequency, TF over GST control); with ELK1, 1.05 fold enrichment (6-mer frequency, TF over GST control); in the experiment with GABPA, 1.14 fold enrichment (6-mer frequency, TF over GST control); in the experiment with ERG it was 1.06 fold enrichment (6-mer frequency, TF over GST control); with ELF1 it was 1.15 fold enrichment (6-mer frequency, TF over GST control); in the experiment with EHF, 1.07 fold enrichment (6-mer frequency, TF over GST control). Further, the binding signal in the experiment with SPI1 is 1.11 fold enrichment (6-mer frequency, TF over GST control); in the experiment with SPIB, 1.05 fold enrichment (6-mer frequency, TF over GST control); in the experiment with ELK3, 1.03 fold enrichment (6-mer frequency, TF over GST control); with FEV it was 1.1 fold enrichment (6-mer frequency, TF over GST control); with ETV5, 1.09 fold enrichment (6-mer frequency, TF over GST control); in the experiment with HSF1, 1.15 fold enrichment (6-mer frequency, TF over GST control). The binding signal in the experiment with SPIC is 1.12 fold enrichment (6-mer frequency, TF over GST control); in the experiment with ELK4 it was 1.04 fold enrichment (6-mer frequency, TF over GST control); with ETV2, 1.1 fold enrichment (6-mer frequency, TF over GST control); in the experiment with ELF3 it was 1.15 fold enrichment (6-mer frequency, TF over GST control); with CRX it was 1.32 fold enrichment (6-mer frequency, TF over GST control); with ETV1 it was 1.13 fold enrichment (6-mer frequency, TF over GST control).
